The molecules below were run on UCD52 (cells of a triple-negative basal-like breast cancer xenograft) (assay: cell viability of combination (% of vehicle); higher = less cytotoxic). Conditions: 1 µM; 72 h; partner dose: 10 nM.
Procedure: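 PDX cells were treated for 72 h with each drug at 1 µM plus afatinib (10 nM; 1 µM for WHIM30). Luciferase viability is expressed as percent of vehicle.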

SMILES | cell viability of combination
CC(C)C1=CC(=C2NNC(=O)N2c2ccc3c(ccn3C)c2)C(=O)C=C1O [Ganetespib (STA-9090)] + CN(C)C/C=C/C(=O)Nc1cc2c(Nc3ccc(F)c(Cl)c3)ncnc2cc1O[C@H]1CCOC1 [Afatinib] | 30.9
CN(C)CCOc1ccc(C(=C(CCCl)c2ccccc2)c2ccccc2)cc1.O=C(O)CC(O)(CC(=O)O)C(=O)O [Toremifene Citrate] + CN(C)C/C=C/C(=O)Nc1cc2c(Nc3ccc(F)c(Cl)c3)ncnc2cc1O[C@H]1CCOC1 [Afatinib] | 77.4
C=C1C(=CC=C2CCCC3(C)C2CCC3C(C)CCCC(C)(C)O)CC(O)CC1O (stereo not given) [Calcitriol] + CN(C)C/C=C/C(=O)Nc1cc2c(Nc3ccc(F)c(Cl)c3)ncnc2cc1O[C@H]1CCOC1 [Afatinib] | 43.3
Clc1ccc(C(Cn2ccnc2)OCc2c(Cl)cccc2Cl)c(Cl)c1.O=[N+]([O-])O (stereo not given) [Isoconazole nitrate] + CN(C)C/C=C/C(=O)Nc1cc2c(Nc3ccc(F)c(Cl)c3)ncnc2cc1O[C@H]1CCOC1 [Afatinib] | 78.3
CCc1oc2ccccc2c1C(=O)c1cc(Br)c(O)c(Br)c1 [Benzbromarone] + CN(C)C/C=C/C(=O)Nc1cc2c(Nc3ccc(F)c(Cl)c3)ncnc2cc1O[C@H]1CCOC1 [Afatinib] | 77.2
COc1cccc2c1C(=O)c1c(O)c3c(c(O)c1C2=O)CC(O)(C(=O)CO)CC3OC1CC(N)C(O)C(C)O1 (stereo not given) [Doxorubicin] + CN(C)C/C=C/C(=O)Nc1cc2c(Nc3ccc(F)c(Cl)c3)ncnc2cc1O[C@H]1CCOC1 [Afatinib] | 28.5
CCCCCCCCOc1ccccc1C(=O)Nc1ccc(C(=O)OCC[N+](C)(CC)CC)cc1.[Br-] [Otilonium Bromide] + CN(C)C/C=C/C(=O)Nc1cc2c(Nc3ccc(F)c(Cl)c3)ncnc2cc1O[C@H]1CCOC1 [Afatinib] | 78.6
CC(=O)c1cc2c(o1)C(=O)c1ccccc1C2=O [Napabucasin] + CN(C)C/C=C/C(=O)Nc1cc2c(Nc3ccc(F)c(Cl)c3)ncnc2cc1O[C@H]1CCOC1 [Afatinib] | 17.4
Cl.OC(c1cc(C(F)(F)F)nc2c(C(F)(F)F)cccc12)C1CCCCN1 (stereo not given) [Mefloquine hydrochloride] + CN(C)C/C=C/C(=O)Nc1cc2c(Nc3ccc(F)c(Cl)c3)ncnc2cc1O[C@H]1CCOC1 [Afatinib] | 50.3
CN(C)c1ccc(O)c2c1CC1CC3C(N(C)C)C(=O)C(C(N)=O)=C(O)C3(O)C(=O)C1=C2O.Cl (stereo not given) [Minocycline HCl] + CN(C)C/C=C/C(=O)Nc1cc2c(Nc3ccc(F)c(Cl)c3)ncnc2cc1O[C@H]1CCOC1 [Afatinib] | 75.9
COC(=O)NC(C(=O)N1CCCC1c1ncc(-c2ccc(-c3ccc(-c4cnc(C5CCCN5C(=O)C(NC(=O)OC)C(C)C)[nH]4)cc3)cc2)[nH]1)C(C)C (stereo not given) + CN(C)C/C=C/C(=O)Nc1cc2c(Nc3ccc(F)c(Cl)c3)ncnc2cc1O[C@H]1CCOC1 [Afatinib] | 59.1
CC[C@@]1(O)C(=O)OCc2c1cc1n(c2=O)Cc2cc3c(CN(C)C)c(O)ccc3nc2-1.Cl [Topotecan HCl] + CN(C)C/C=C/C(=O)Nc1cc2c(Nc3ccc(F)c(Cl)c3)ncnc2cc1O[C@H]1CCOC1 [Afatinib] | 66.5
COc1ccc(C[C@H](N)C(=O)N[C@@H]2[C@H](O)[C@H](n3cnc4c(N(C)C)ncnc43)O[C@@H]2CO)cc1.Cl.Cl [Puromycin dihydrochloride] + CN(C)C/C=C/C(=O)Nc1cc2c(Nc3ccc(F)c(Cl)c3)ncnc2cc1O[C@H]1CCOC1 [Afatinib] | 18.2
COc1cccc2c1C(=O)c1c(O)c3c(c(O)c1C2=O)CC(O)(C(=O)CO)CC3OC1CC(N)C(O)C(C)O1.Cl (stereo not given) [Epirubicin HCl] + CN(C)C/C=C/C(=O)Nc1cc2c(Nc3ccc(F)c(Cl)c3)ncnc2cc1O[C@H]1CCOC1 [Afatinib] | 28
COc1ncc(-c2ccc3nccc(-c4ccnnc4)c3c2)cc1NS(=O)(=O)c1ccc(F)cc1F + CN(C)C/C=C/C(=O)Nc1cc2c(Nc3ccc(F)c(Cl)c3)ncnc2cc1O[C@H]1CCOC1 [Afatinib] | 15.8
Nc1ccn(C2OC(CO)C(O)C2O)c(=O)n1 (stereo not given) [Cytarabine] + CN(C)C/C=C/C(=O)Nc1cc2c(Nc3ccc(F)c(Cl)c3)ncnc2cc1O[C@H]1CCOC1 [Afatinib] | 65.7
CC(C)COc1ccc(CNC(=O)N(Cc2ccc(F)cc2)C2CCN(C)CC2)cc1 [Pimavanserin] + CN(C)C/C=C/C(=O)Nc1cc2c(Nc3ccc(F)c(Cl)c3)ncnc2cc1O[C@H]1CCOC1 [Afatinib] | 65.2
CCOc1nc2cccc(C(=O)OC(C)OC(=O)OC3CCCCC3)c2n1Cc1ccc(-c2ccccc2-c2nn[nH]n2)cc1 (stereo not given) [Candesartan Cilexetil] + CN(C)C/C=C/C(=O)Nc1cc2c(Nc3ccc(F)c(Cl)c3)ncnc2cc1O[C@H]1CCOC1 [Afatinib] | 74.5
CC[C@H](C)[C@H]1O[C@]2(CC[C@@H]1C)C[C@@H]1C[C@@H](C/C=C(\C)[C@@H](O[C@H]3C[C@H](OC)[C@@H](O[C@H]4C[C@H](OC)[C@@H](O)[C@H](C)O4)[C@H](C)O3)[C@@H](C)/C=C/C=C3\CO[C@@H]4[C@H](O)C(C)=C[C@@H](C(=O)O1)[C@]34O)O2 [Ivermectin] + CN(C)C/C=C/C(=O)Nc1cc2c(Nc3ccc(F)c(Cl)c3)ncnc2cc1O[C@H]1CCOC1 [Afatinib] | 45.8
CCCCCCCCCCCCCCCCOP(=O)([O-])OCC[N+](C)(C)C [Miltefosine] + CN(C)C/C=C/C(=O)Nc1cc2c(Nc3ccc(F)c(Cl)c3)ncnc2cc1O[C@H]1CCOC1 [Afatinib] | 69.5

SMILES | cell viability of combination
COC(=O)C1=C(C)NC(C)=C(C(=O)OC2CCCN(Cc3ccccc3)C2)C1c1cccc([N+](=O)[O-])c1.Cl (stereo not given) [Benidipine HCl] + CN(C)C/C=C/C(=O)Nc1cc2c(Nc3ccc(F)c(Cl)c3)ncnc2cc1O[C@H]1CCOC1 [Afatinib] | 79.2
CC(C)(C)NC(=O)C1CC2CCCCC2CN1CC(O)C(Cc1ccccc1)NC(=O)C(CC(N)=O)NC(=O)c1ccc2ccccc2n1.CS(=O)(=O)O (stereo not given) [Saquinavir mesylate] + CN(C)C/C=C/C(=O)Nc1cc2c(Nc3ccc(F)c(Cl)c3)ncnc2cc1O[C@H]1CCOC1 [Afatinib] | 61.1
CN1CCN(c2ccc(C(=O)/N=c3\[nH][nH]c4ccc(Cc5cc(F)cc(F)c5)cc34)c(NC3CCOCC3)c2)CC1 [Entrectinib] + CN(C)C/C=C/C(=O)Nc1cc2c(Nc3ccc(F)c(Cl)c3)ncnc2cc1O[C@H]1CCOC1 [Afatinib] | 54.3
Cc1cn(-c2cc(NC(=O)c3ccc(C)c(Nc4nccc(-c5cccnc5)n4)c3)cc(C(F)(F)F)c2)cn1 [Nilotinib(AMN-107)] + CN(C)C/C=C/C(=O)Nc1cc2c(Nc3ccc(F)c(Cl)c3)ncnc2cc1O[C@H]1CCOC1 [Afatinib] | 56.1
CCCSc1nc(NC2CC2c2ccc(F)c(F)c2)c2nnn(C3CC(OCCO)C(O)C3O)c2n1 (stereo not given) [Ticagrelor] + CN(C)C/C=C/C(=O)Nc1cc2c(Nc3ccc(F)c(Cl)c3)ncnc2cc1O[C@H]1CCOC1 [Afatinib] | 72.2
O=C1C=CC=CC1=C1NC(=C2C=CC=CC2=O)N(c2ccc(C(=O)O)cc2)N1 [Deferasirox] + CN(C)C/C=C/C(=O)Nc1cc2c(Nc3ccc(F)c(Cl)c3)ncnc2cc1O[C@H]1CCOC1 [Afatinib] | 68.2
C=C(c1ccc(C(=O)O)cc1)c1cc2c(cc1C)C(C)(C)CCC2(C)C [Bexarotene] + CN(C)C/C=C/C(=O)Nc1cc2c(Nc3ccc(F)c(Cl)c3)ncnc2cc1O[C@H]1CCOC1 [Afatinib] | 82.4
CNC(=O)c1cc(Oc2ccc(NC(=O)Nc3ccc(Cl)c(C(F)(F)F)c3)c(F)c2)ccn1 [Regorafenib] + CN(C)C/C=C/C(=O)Nc1cc2c(Nc3ccc(F)c(Cl)c3)ncnc2cc1O[C@H]1CCOC1 [Afatinib] | 55.9
COc1cc2nccc(Oc3ccc(NC(=O)C4(C(=O)Nc5ccc(F)cc5)CC4)cc3)c2cc1OC.O=C(O)CC(O)C(=O)O [Cabozantinib malate (XL184)] + CN(C)C/C=C/C(=O)Nc1cc2c(Nc3ccc(F)c(Cl)c3)ncnc2cc1O[C@H]1CCOC1 [Afatinib] | 64.7
CCN(CC)CCNC(=O)c1c(C)[nH]c(C=C2C(=O)Nc3ccc(F)cc32)c1C.O=C(O)CC(O)C(=O)O [Sunitinib malate] + CN(C)C/C=C/C(=O)Nc1cc2c(Nc3ccc(F)c(Cl)c3)ncnc2cc1O[C@H]1CCOC1 [Afatinib] | 43.6
CCCCc1oc2ccc(NS(C)(=O)=O)cc2c1C(=O)c1ccc(OCCCN(CCCC)CCCC)cc1 [Dronedarone] + CN(C)C/C=C/C(=O)Nc1cc2c(Nc3ccc(F)c(Cl)c3)ncnc2cc1O[C@H]1CCOC1 [Afatinib] | 57.7
CC(C)CC(NC(=O)C(NC(=O)c1cccc(-c2ccccc2)n1)C(C)O)B(O)O (stereo not given) + CN(C)C/C=C/C(=O)Nc1cc2c(Nc3ccc(F)c(Cl)c3)ncnc2cc1O[C@H]1CCOC1 [Afatinib] | 18.9
CC(C)(C)c1ccc(C(=O)CCCN2CCC(OC(c3ccccc3)c3ccccc3)CC2)cc1 [Ebastine] + CN(C)C/C=C/C(=O)Nc1cc2c(Nc3ccc(F)c(Cl)c3)ncnc2cc1O[C@H]1CCOC1 [Afatinib] | 70.1
CC(C)C(=O)OCC(=O)[C@@]12O[C@H](C3CCCCC3)O[C@@H]1C[C@H]1[C@@H]3CCC4=CC(=O)C=C[C@]4(C)[C@H]3[C@@H](O)C[C@@]12C [Ciclesonide] + CN(C)C/C=C/C(=O)Nc1cc2c(Nc3ccc(F)c(Cl)c3)ncnc2cc1O[C@H]1CCOC1 [Afatinib] | 99.5
CC[C@@]1(O)C(=O)OCc2c1cc1n(c2=O)Cc2cc3c(CN(C)C)c(O)ccc3nc2-1 [Topotecan] + CN(C)C/C=C/C(=O)Nc1cc2c(Nc3ccc(F)c(Cl)c3)ncnc2cc1O[C@H]1CCOC1 [Afatinib] | 76.4
CCC(NC(=O)C(C)NC)C(=O)N1CC(O)CC1Cc1c(-c2[nH]c3cc(F)ccc3c2CC2CC(O)CN2C(=O)C(CC)NC(=O)C(C)NC)[nH]c2cc(F)ccc12 (stereo not given) + CN(C)C/C=C/C(=O)Nc1cc2c(Nc3ccc(F)c(Cl)c3)ncnc2cc1O[C@H]1CCOC1 [Afatinib] | 53.5
CN(C(=O)CN(CCO)CC(=O)N(C)C(C)(C)Cc1ccccc1)C(C)(C)Cc1ccccc1 [Oxethazaine] + CN(C)C/C=C/C(=O)Nc1cc2c(Nc3ccc(F)c(Cl)c3)ncnc2cc1O[C@H]1CCOC1 [Afatinib] | 62.9
CO[C@H]1C[C@@H]2CC[C@@H](C)[C@@](O)(O2)C(=O)C(=O)N2CCCC[C@H]2C(=O)O[C@H]([C@H](C)C[C@@H]2CC[C@@H](O)[C@H](OC)C2)CC(=O)[C@H](C)/C=C(\C)[C@@H](O)[C@@H](OC)C(=O)[C@H](C)C[C@H](C)/C=C/C=C/C=C/1C [Rapamycin (Sirolimus)] + CN(C)C/C=C/C(=O)Nc1cc2c(Nc3ccc(F)c(Cl)c3)ncnc2cc1O[C@H]1CCOC1 [Afatinib] | 42.5
CC(C)CC(NC(=O)CNC(=O)c1cc(Cl)ccc1Cl)B(O)O (stereo not given) + CN(C)C/C=C/C(=O)Nc1cc2c(Nc3ccc(F)c(Cl)c3)ncnc2cc1O[C@H]1CCOC1 [Afatinib] | 18.1
CC1=CC(=O)c2ccccc2C1=O [Menadione] + CN(C)C/C=C/C(=O)Nc1cc2c(Nc3ccc(F)c(Cl)c3)ncnc2cc1O[C@H]1CCOC1 [Afatinib] | 74.6

From the supplement of paper PMC6992640
